Laboratory results reported in paper PMC7862700, “An all-to-all approach to the identification of sequence-specific readers for epigenetic DNA modifications on cytosine”.

How the values were obtained:
Test in all cases: DAPPL (digital affinity profiling via proximity ligation, sequencing); 10 mM Tris-HCl pH 7.5, 50 mM NaCl, 1 mM DTT, 4% glycerol, room temperature, 30 min; GST-TFs on glutathione beads, 16-mer random dsDNA library, 0.1% formaldehyde crosslink after washing; high values mean tight binding
FLI1 = molecular target: T1, FLI1 (Homo sapiens, UniProt Q01543 1-452); settings: protein: recombinant; tags: N-terminal GST; dsDNA, one strand shown
T1 sequence: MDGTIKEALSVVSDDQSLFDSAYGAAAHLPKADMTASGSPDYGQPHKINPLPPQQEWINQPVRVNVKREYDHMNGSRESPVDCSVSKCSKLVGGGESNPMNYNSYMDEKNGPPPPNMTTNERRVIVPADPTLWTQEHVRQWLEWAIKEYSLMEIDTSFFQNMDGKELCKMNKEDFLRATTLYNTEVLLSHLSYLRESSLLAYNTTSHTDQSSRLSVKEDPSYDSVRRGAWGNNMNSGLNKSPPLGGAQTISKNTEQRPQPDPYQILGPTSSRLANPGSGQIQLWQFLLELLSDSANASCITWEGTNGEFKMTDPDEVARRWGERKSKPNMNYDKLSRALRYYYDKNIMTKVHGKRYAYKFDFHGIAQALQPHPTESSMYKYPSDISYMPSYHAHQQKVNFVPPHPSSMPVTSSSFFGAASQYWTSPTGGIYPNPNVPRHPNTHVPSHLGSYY
In short: (§1)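 Human transcription factors carrying a GST fusion were produced in yeast, bound to glutathione beads, tagged with DNA barcodes and pooled together with a tag-only sample. Each pool was held with 200 nmole of a random double-stranded 16-mer DNA library in Tris/NaCl/DTT/glycerol buffer for 30 min at room temperature, then washed, crosslinked in 0.1% formaldehyde, proximity-ligated with BsaI/T4 ligase (1 h, 37 °C), PCR-amplified and sequenced on an Illumina NextSeq500. Binding signal is the read frequency of each hexamer for a given factor divided by its frequency in the tag-only sample.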

ELK1 = molecular target: T2, ELK1 (Homo sapiens, UniProt P19419 1-428); settings: protein: recombinant; tags: N-terminal GST; dsDNA, one strand shown
T2 sequence: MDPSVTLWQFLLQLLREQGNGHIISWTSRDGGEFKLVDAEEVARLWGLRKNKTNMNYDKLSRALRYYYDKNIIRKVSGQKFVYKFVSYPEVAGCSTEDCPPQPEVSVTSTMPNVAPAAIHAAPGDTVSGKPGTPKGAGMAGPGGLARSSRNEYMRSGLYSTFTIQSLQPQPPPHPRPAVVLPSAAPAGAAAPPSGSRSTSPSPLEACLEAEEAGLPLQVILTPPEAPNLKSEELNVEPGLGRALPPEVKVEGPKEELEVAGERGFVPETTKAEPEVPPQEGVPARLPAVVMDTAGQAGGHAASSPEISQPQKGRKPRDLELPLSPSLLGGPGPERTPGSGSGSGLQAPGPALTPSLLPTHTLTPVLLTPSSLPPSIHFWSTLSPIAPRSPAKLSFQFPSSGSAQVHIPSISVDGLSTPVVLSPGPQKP
In short: as §1

GABPA = molecular target: T3, GABPA (Homo sapiens, UniProt Q06546 1-454); settings: protein: recombinant; tags: N-terminal GST; dsDNA, one strand shown
T3 sequence: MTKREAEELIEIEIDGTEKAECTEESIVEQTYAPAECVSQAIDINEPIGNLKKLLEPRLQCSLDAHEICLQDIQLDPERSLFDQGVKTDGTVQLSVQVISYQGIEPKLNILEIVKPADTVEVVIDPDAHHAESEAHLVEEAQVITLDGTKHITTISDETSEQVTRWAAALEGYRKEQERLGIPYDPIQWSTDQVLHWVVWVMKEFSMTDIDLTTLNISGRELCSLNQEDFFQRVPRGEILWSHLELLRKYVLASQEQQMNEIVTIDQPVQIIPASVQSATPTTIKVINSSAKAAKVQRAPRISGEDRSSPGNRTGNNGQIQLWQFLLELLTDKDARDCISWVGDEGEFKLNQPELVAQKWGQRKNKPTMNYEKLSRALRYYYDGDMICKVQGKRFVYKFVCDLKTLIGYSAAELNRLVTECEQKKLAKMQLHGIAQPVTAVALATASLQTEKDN
In short: as §1

ERG = molecular target: T4, ERG (Homo sapiens, UniProt P11308 1-479); settings: protein: recombinant; tags: N-terminal GST; dsDNA, one strand shown
T4 sequence: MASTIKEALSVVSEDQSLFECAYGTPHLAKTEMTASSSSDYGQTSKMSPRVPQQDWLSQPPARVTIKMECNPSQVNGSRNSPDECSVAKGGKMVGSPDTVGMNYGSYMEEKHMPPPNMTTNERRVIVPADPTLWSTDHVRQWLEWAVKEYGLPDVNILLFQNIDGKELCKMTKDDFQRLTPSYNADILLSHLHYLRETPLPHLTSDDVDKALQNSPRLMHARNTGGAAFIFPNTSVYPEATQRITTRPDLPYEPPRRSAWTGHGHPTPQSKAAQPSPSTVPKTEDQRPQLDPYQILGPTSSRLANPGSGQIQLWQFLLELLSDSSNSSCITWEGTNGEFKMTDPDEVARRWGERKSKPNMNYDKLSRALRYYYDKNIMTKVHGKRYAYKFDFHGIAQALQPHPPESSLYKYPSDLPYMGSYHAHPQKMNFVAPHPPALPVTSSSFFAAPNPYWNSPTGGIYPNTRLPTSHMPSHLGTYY
In short: as §1

ELF1 = ELF1 (Homo sapiens, UniProt P32519 1-619); settings: protein: recombinant; tags: N-terminal GST; dsDNA, one strand shown
In short: as §1

EHF = molecular target: T5, EHF (Homo sapiens, UniProt Q9NZC4 1-300); settings: protein: recombinant; tags: N-terminal GST; dsDNA, one strand shown
T5 sequence: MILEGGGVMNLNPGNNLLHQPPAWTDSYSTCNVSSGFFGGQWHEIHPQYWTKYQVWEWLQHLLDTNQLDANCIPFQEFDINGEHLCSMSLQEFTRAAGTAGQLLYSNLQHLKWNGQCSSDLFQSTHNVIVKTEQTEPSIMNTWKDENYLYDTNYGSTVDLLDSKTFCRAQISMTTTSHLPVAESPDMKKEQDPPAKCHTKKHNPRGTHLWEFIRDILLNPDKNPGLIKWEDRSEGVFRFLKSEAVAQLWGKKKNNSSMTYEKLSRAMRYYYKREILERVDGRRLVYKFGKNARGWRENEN
In short: as §1

SPI1 = SPI1 (Homo sapiens, UniProt P17947 1-270); settings: protein: recombinant; tags: N-terminal GST; dsDNA, one strand shown
In short: as §1

SPIB = SPIB (Homo sapiens, UniProt Q01892 1-262); settings: protein: recombinant; tags: N-terminal GST; dsDNA, one strand shown
In short: as §1

ELK3 = molecular target: T6, ELK3 (Homo sapiens, UniProt P41970 1-407); settings: protein: recombinant; tags: N-terminal GST; dsDNA, one strand shown
T6 sequence: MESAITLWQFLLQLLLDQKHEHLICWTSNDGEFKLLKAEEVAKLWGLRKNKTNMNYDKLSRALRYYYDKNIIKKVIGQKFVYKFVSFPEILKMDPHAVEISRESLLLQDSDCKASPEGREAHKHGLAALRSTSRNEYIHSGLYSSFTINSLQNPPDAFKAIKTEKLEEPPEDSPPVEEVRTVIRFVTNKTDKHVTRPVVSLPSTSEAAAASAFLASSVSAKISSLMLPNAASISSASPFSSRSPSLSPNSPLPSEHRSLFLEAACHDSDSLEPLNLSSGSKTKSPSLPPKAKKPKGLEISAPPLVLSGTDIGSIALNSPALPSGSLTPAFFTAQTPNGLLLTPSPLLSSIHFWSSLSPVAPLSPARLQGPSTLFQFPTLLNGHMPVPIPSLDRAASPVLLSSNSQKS
In short: as §1

FEV = molecular target: T7, FEV (Homo sapiens, UniProt Q99581 1-238); settings: protein: recombinant; tags: N-terminal GST; dsDNA, one strand shown
T7 sequence: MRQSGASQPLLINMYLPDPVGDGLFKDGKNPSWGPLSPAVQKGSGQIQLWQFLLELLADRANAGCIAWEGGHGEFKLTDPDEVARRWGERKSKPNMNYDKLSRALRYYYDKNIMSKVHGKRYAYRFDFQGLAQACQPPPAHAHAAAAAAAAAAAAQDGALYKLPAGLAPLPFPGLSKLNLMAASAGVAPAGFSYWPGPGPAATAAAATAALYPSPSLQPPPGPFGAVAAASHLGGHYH
In short: as §1

ETV5 = ETV5 (Homo sapiens, UniProt P41161 1-510); settings: protein: recombinant; tags: N-terminal GST; dsDNA, one strand shown
In short: as §1

HSF1 = HSF1 (Homo sapiens, UniProt Q00613 1-529); settings: protein: recombinant; tags: N-terminal GST; chain copies: 3; dsDNA, one strand shown
In short: as §1

SPIC = molecular target: T8, SPIC (Homo sapiens, UniProt Q8N5J4 1-248); settings: protein: recombinant; tags: N-terminal GST; dsDNA, one strand shown
T8 sequence: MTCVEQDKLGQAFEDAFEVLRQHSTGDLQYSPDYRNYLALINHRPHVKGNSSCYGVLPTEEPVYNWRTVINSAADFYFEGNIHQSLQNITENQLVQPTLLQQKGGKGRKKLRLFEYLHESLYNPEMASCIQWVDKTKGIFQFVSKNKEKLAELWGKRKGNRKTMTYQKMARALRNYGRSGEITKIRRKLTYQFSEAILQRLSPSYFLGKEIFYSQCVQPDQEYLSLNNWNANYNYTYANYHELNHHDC
In short: as §1

ELF4 = ELF4 (Homo sapiens, UniProt Q99607 1-663); settings: protein: recombinant; tags: N-terminal GST; dsDNA, one strand shown
In short: as §1

ELK4 = molecular target: T9, ELK4 (Homo sapiens, UniProt P28324-2 1-405); settings: protein: recombinant; tags: N-terminal GST; dsDNA, one strand shown
T9 sequence: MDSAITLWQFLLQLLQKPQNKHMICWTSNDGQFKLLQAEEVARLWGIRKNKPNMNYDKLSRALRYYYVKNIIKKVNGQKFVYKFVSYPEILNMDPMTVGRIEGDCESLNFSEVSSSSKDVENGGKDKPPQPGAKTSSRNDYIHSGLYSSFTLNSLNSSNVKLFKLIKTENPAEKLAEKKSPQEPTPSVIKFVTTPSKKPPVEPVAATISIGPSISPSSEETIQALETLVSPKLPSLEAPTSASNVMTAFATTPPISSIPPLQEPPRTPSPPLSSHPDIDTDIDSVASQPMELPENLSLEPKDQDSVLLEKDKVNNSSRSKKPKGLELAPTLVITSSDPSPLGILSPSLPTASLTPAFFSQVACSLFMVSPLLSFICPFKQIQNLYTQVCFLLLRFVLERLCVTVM
In short: as §1

ETV2 = molecular target: T10, ETV2 (Homo sapiens, UniProt O00321 1-342); settings: protein: recombinant; tags: N-terminal GST; dsDNA, one strand shown
T10 sequence: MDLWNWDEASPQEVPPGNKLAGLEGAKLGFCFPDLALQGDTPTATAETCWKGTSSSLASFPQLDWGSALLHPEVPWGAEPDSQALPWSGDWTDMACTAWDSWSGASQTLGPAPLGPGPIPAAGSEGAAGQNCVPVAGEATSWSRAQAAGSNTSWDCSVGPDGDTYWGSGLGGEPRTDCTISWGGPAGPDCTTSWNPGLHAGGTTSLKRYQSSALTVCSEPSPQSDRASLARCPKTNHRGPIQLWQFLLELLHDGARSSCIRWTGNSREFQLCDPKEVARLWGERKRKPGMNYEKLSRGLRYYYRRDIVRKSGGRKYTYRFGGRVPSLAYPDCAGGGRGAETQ
In short: as §1

ELF3 = molecular target: T11, ELF3 (Homo sapiens, UniProt P78545 1-371); settings: protein: recombinant; tags: N-terminal GST; dsDNA, one strand shown
T11 sequence: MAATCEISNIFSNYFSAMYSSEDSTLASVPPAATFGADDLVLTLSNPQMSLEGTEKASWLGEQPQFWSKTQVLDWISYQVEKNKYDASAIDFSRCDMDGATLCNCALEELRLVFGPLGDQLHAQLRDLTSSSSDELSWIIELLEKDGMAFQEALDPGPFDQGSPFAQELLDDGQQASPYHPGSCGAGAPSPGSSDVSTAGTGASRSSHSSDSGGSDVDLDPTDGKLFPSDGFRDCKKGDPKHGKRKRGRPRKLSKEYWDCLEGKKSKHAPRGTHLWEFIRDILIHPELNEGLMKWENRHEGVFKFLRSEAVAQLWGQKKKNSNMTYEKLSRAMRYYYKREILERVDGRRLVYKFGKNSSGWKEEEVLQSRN
In short: as §1

CRX = CRX (Homo sapiens, UniProt O43186 1-299); settings: protein: recombinant; tags: N-terminal GST; dsDNA, one strand shown
In short: as §1

ETV1 = ETV1 (Homo sapiens, UniProt P50549 1-477); settings: protein: recombinant; tags: N-terminal GST; dsDNA, one strand shown
In short: as §1

SPIB, sequence (Q01892 whole entry): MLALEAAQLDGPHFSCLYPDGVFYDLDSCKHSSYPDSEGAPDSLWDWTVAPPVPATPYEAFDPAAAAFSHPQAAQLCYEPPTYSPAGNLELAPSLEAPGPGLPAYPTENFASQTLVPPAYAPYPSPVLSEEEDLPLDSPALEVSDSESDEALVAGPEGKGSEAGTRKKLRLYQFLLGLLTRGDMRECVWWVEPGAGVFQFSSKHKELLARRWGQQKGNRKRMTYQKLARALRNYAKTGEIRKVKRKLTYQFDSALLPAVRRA
ELF4, sequence (Q99607 whole entry): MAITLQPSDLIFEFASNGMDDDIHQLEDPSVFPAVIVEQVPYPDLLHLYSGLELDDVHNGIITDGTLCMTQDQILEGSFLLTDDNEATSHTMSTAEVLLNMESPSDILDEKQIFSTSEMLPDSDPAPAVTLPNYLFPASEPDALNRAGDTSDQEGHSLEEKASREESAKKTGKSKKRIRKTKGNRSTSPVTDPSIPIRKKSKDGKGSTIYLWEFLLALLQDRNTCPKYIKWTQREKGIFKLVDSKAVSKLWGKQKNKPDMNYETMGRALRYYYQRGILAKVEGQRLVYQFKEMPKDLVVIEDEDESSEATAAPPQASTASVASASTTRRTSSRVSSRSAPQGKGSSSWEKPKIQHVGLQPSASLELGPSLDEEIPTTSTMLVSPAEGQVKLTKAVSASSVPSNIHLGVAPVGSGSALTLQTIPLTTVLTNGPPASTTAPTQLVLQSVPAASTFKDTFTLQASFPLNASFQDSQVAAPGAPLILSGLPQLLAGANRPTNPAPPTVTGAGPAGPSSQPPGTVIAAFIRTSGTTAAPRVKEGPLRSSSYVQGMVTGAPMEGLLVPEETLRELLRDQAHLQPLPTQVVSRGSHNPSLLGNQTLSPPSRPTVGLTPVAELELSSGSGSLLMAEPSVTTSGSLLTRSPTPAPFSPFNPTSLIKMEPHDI
ELF1, sequence (P32519 whole entry): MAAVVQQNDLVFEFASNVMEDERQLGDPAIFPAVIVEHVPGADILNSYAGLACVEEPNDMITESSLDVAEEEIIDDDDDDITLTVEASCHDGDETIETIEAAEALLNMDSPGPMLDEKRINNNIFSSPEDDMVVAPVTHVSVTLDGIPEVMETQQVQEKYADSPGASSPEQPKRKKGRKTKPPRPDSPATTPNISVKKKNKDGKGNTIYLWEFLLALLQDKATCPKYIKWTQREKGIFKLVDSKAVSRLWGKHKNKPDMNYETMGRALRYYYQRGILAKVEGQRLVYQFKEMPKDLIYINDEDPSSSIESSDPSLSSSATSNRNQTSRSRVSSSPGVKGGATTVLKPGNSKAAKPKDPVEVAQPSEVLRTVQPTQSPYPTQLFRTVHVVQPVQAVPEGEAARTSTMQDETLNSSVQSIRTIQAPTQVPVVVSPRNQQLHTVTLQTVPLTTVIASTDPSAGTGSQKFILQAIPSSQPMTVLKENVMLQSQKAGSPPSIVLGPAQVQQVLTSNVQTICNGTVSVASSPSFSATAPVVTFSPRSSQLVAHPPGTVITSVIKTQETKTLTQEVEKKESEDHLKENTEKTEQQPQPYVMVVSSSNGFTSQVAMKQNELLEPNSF
CRX, sequence (O43186 whole entry): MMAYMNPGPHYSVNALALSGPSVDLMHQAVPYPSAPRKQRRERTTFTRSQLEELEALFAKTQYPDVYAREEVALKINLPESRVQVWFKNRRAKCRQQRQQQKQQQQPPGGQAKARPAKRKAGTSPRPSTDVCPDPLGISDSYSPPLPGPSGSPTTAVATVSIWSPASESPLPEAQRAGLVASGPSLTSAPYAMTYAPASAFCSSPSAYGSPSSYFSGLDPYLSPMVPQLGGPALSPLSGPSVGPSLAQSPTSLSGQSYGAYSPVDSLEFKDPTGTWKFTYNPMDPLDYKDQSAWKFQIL
ETV1, sequence (P50549 whole entry): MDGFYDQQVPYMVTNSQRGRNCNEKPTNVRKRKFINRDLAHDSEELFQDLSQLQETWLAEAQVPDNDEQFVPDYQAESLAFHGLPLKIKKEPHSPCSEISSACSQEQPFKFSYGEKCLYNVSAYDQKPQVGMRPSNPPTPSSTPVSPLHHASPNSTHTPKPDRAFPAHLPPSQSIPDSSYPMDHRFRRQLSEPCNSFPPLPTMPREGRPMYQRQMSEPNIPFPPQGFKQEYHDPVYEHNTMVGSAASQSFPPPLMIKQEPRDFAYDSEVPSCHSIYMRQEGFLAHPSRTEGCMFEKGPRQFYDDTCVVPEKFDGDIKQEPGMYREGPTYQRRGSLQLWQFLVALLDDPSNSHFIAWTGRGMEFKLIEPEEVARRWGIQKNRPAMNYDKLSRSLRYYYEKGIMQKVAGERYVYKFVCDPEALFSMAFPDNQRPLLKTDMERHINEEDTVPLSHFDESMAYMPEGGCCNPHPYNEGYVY
ETV5, sequence (P41161 whole entry): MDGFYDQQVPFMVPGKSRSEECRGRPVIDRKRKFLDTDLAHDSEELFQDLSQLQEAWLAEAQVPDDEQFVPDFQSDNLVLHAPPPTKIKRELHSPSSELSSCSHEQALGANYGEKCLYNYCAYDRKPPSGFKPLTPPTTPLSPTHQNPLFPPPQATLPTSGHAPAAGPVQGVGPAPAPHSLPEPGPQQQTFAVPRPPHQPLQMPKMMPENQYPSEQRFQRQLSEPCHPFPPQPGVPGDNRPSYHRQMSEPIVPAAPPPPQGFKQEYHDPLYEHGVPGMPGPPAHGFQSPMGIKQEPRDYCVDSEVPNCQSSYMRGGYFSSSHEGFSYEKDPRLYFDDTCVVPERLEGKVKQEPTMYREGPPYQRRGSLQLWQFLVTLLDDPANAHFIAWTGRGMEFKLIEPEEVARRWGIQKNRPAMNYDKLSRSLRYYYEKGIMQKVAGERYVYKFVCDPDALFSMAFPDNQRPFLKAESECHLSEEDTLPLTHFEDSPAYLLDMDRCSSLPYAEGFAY
HSF1, sequence (Q00613 whole entry): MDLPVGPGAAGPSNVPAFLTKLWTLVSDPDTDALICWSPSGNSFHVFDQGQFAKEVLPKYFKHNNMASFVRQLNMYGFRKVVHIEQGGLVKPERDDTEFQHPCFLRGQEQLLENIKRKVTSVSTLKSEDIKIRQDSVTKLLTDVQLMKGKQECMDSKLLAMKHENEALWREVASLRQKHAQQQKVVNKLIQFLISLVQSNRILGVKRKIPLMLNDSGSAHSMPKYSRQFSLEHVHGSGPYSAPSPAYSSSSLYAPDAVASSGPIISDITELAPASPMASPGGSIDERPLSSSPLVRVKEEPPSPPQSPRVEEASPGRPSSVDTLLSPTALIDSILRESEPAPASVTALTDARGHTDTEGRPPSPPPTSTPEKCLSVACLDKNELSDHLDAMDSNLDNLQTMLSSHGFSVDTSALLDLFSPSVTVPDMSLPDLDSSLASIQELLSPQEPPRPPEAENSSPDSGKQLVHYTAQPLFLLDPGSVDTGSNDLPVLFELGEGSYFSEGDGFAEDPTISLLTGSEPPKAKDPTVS

GTAAAT
binding signal (FLI1): 1.02 fold enrichment (6-mer frequency, TF over GST control) | binding signal (ELK1): 1.09 fold enrichment (6-mer frequency, TF over GST control) | binding signal (GABPA): 1.21 fold enrichment (6-mer frequency, TF over GST control) | binding signal (ERG): 1.14 fold enrichment (6-mer frequency, TF over GST control) | binding signal (ELF1): 1.16 fold enrichment (6-mer frequency, TF over GST control) | binding signal (EHF): 1.15 fold enrichment (6-mer frequency, TF over GST control) | binding signal (SPI1): 1.22 fold enrichment (6-mer frequency, TF over GST control) | binding signal (SPIB): 1.18 fold enrichment (6-mer frequency, TF over GST control) | binding signal (ELK3): 1.16 fold enrichment (6-mer frequency, TF over GST control) | binding signal (FEV): 1.09 fold enrichment (6-mer frequency, TF over GST control) | binding signal (ETV5): 1.13 fold enrichment (6-mer frequency, TF over GST control) | binding signal (HSF1): 1.22 fold enrichment (6-mer frequency, TF over GST control) | binding signal (SPIC): 1.09 fold enrichment (6-mer frequency, TF over GST control) | binding signal (ELF4): 1.14 fold enrichment (6-mer frequency, TF over GST control) | binding signal (ELK4): 1.14 fold enrichment (6-mer frequency, TF over GST control) | binding signal (ETV2): 1.06 fold enrichment (6-mer frequency, TF over GST control) | binding signal (ELF3): 1.25 fold enrichment (6-mer frequency, TF over GST control) | binding signal (CRX): 1.32 fold enrichment (6-mer frequency, TF over GST control) | binding signal (ETV1): 1.07 fold enrichment (6-mer frequency, TF over GST control)
